Assay outcomes (PubChem BioAssay)
HP1b binding inh – HP1-beta chromodomain-methylated histone interaction inhibition; hit rate 0.56% among 390,000; AID 540317; AlphaScreen HP1-beta / biotin-H3K9me3 peptide binding; P83916; Potency, µM (doses to about 114 µM), for the others: at the highest dose activity change, negative = inhibition, hits mostly inhibitors; also: potency is read from the fitted curve at half-maximal effect; nearly all actives have a fitted effect of over 70% in size
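HP1-beta protein (50 nM final) preincubated 30 min at room temperature with biotinylated H3(1-18)K9me3 peptide (50 nM) in PBS pH 7.4, 0.01% Tween-20, then compound added for 30 min. AlphaScreen streptavidin donor/nickel chelate acceptor beads (10 ug/mL final), 30 min dark, luminescence read.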
JMJD2A Tudor – blocks the human JMJD2A Tudor domain; O75164; AlphaScreen JMJD2A-Tudor / H3K4me3 peptide binding; Potency, µM (highest dose often 114 µM), for inactives: at the top dose activity change, negative = inhibition, hits mostly inhibitors; hit rate 4.4% among 390,000; also: potency is read from the fitted curve at half-maximal effect; % is scaled to controls: 0 for no effect and ±100 for the full control effect; nearly all actives have a fitted effect of over 50% in size
Six1-Eya2 blk – Six1/Eya2 interaction inhibition; Q15475+O00167; AlphaScreen GST-Six1/His-Eya2 binding, biochemical; active compounds read low; activity change, % (no concentration beside the values); hit rate 0.56% among 360,000; in the data active = activity change below about -65%; inconclusive = mostly about -30% to -63%; also: % is scaled to controls: 0 for no effect and ±100 for the full control effect
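Homogeneous AlphaScreen proximity assay pairing GST-Six1 with His-tagged Eya2 (added as 5X mix: 250 nM and 500 nM) in 50 mM Tris pH 8.0, 300 mM NaCl, 1 mM TCEP. Glutathione donor and nickel acceptor beads; 1 h, 37 °C, dark.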
CtBP-E1A inh – inhibitors of CtBP/E1A interaction; AlphaScreen GST-E1A/His-CtBP binding, 1536-well; active compounds read low; activity change, % (test concentration not listed); hit rate 0.49% among 340,000; in the data active = activity change below about -65%; inconclusive = mostly about -30% to -63%; also: % is scaled to controls: 0 for no effect and ±100 for the full control effect
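AlphaScreen with 125 nM GST-E1A and 125 nM His-CtBP (5X stocks) in Tris pH 8.0, 300 mM NaCl, BSA, Tween 20, TCEP. Compounds preincubated 2 h at 37 deg C, then glutathione donor/nickel acceptor beads added for 1 h at 37 deg C in dark.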
G9a inh – G9a (human) methyltransferase inhibition; Q96KQ7; G9a H3K9 monomethylation, AlphaScreen, 2 h; Potency, µM (top dose mostly 102 µM), inactives show at the highest dose activity, negative = inhibition, hits mostly inhibitors; hit rate 8.8% among 350,000; AID 504332; also: potency is read from the fitted curve at half-maximal effect; % is scaled to controls: 0 for no effect and ±100 for the full control effect; nearly all actives have a fitted effect of over 75% in size
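Methyltransferase reactions run at room temperature for 2 h (20 nM enzyme, 500 nM biotin-H3K9 peptide, 20 uM SAM) after a 15 min compound preincubation; product detected by AlphaScreen beads and anti-H3K9me1 antibody.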
BAZ2B block – BAZ2B (human) inhibition; Q9UIF8; AlphaScreen BAZ2B-H3K14Ac peptide displacement; Potency, µM (titrated, usually from 114 µM), inactives show top-dose activity change, negative = inhibition, most hits filed as inhibitors; hit rate 4.4% among 360,000; AID 504333; also: potency is read from the fitted curve at half-maximal effect; % is scaled to controls: 0 for no effect and ±100 for the full control effect; nearly all actives have a fitted effect of over 60% in size
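AlphaScreen luminescence quantifies BAZ2B engagement of H3K14Ac peptide; the protein and biotinylated peptide are both at 50 nM final, buffer PBS pH 7.4 with 0.01% Tween-20, all steps at room temperature.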
The depositor's hits bear a star; ? = inconclusive; . = no result given; ! = repeats disagree; [ ] = another dose, or the depositor's remark. Sampled rows, rich in hits. Any-hit rate of the full collection: about 10%. Unless noted, calls follow the shape of the dose curve; as a rule, active = well fitted inhibition curve with a large enough effect; inconclusive = small, poorly fitted or top-dose-only effect; inactive = no such curve, though single readings can be large or run the other way.

SMILES	HP1b binding inh	JMJD2A Tudor	Six1-Eya2 blk	CtBP-E1A inh	G9a inh	BAZ2B block
C=CCn1c(O)c(C(CC)=NCCCO)c(=O)[nH]c1=O	35%	-6%	-1	4	0%	8%
COc1cc(O)c(C(=O)O)c(-c2cc(O)c(O)cc2C)c1	?	13µM*	-7	0	0.35µM*	56µM*
CC(C)N1CCN(c2ccc(O)cc2)CC1	?	?	-1	-3	8.9µM*	-6%
COc1ccc(Cl)cc1NC(=O)CN1C(=O)CN=C(c2ccccc2)c2cc(Cl)ccc21	0%	-35%	.	.	?	.
CNC(=O)Oc1ccc2ncccc2c1	46%	8%	1	24	45µM*	-2%
CSc1ccc(CN2CCN(Cc3ccccc3Cl)CC2)cc1	?	5µM*	-17	.	4.5µM*	18µM*
CC(C)N1C(=O)CC2(CC[N+](C)(CCOC(=O)C(O)(c3ccccc3)c3ccccc3)CC2)C1=O (configuration not stated)	46%	-5%	18	0	40µM*	-24%
C[C@H](NC(=O)[C@@H](N)Cc1ccc(O)cc1)C(=O)NCC(=O)N(C)[C@@H](Cc1ccccc1)C(=O)NCCO	.	.	.	.	35%[59 µM]	.
C=CC[C@]1(O)CCC2C3CCC4=CCCCC4C3CCC21C (some centres not stated)	.	.	.	.	36%[59 µM]	.
CCN(CC)CCO[C@H]1CC[C@@]2(C)C(=CC[C@@H]3[C@H]2CC[C@]2(C)C(=O)CC[C@H]32)C1	.	.	.	.	-2%[12.7 µM]	.
CN(C)c1ccc(Cc2ccc(N(C)C)cc2)cc1	20µM*	25µM*	-92*	.	.	.
Cc1ccc(-n2c(O)c(/C=N/c3ncc(Br)cc3Br)c(=O)[nH]c2=O)cc1	4%	-14%	-1	2	9%[59 µM]	?
CC(c1nc2ccccc2c(=O)[nH]1)N(C)CCOc1ccc(Cl)cc1 (configuration not stated)	43%	-15%	4	.	34%	-14%
CCc1nn2c(=O)c(C)c(N3CCNCC3)nc2s1	.	-3%	.	.	.	.
COc1cc(C)c(CN2CCN(c3ccccc3)CC2)cc1C	-58%	3.2µM*	-23	-9	?	?
COc1cc2c(cc1/C=C/[N+](=O)[O-])OCO2	44%	-23%	-4	1	?	-30%
O=Nc1c(O)c2ccccc2c2ccccc12	?	56µM*	-11	2	.	.
CN1C(=O)N(C)C(=O)C2(Cc3cc(N)ccc3N3CCN(c4ccccc4F)CC32)C1=O (configuration not stated)	.	.	.	.	28µM*	50µM*
Cc1nccc2c1[nH]c1ccc(Br)cc12	7%	-21%	-7	1	12%[12.7 µM]	12%
Cc1ccccc1-n1nc(C)c2c1NC(=O)CSC2c1ccccc1C(F)(F)F (configuration not stated)	29%	-2%	.	.	-11%[59 µM]	-2%
CN1C(=O)N(C)C(=O)C2(Cc3cc(NC(=O)c4ccccc4Cl)ccc3N3CCCC32)C1=O (configuration not stated)	41%	?	-5	-11	.	-11%
O=C1CC(N2CC=C(c3ccc(F)cc3)CC2)C(=O)N1c1ccc(F)cc1 (configuration not stated)	31%	?	-2	-7	25µM*	-12%
Clc1cccc(CNCCc2c[nH]c3ccccc23)c1	?	7.1µM*	-18	-20	11%[2.33 µM]	50µM*
COc1ccc(/C=C2/C(=O)NC(=S)N(C3CC3)C2=O)cc1CN1C(=O)c2ccccc2C1=O	?	25µM*	2	-6	3.5µM*	50µM*
Cc1cccc(-n2c(-c3cccs3)nc3ccccc3c2=O)c1	13%	?	-10	13	0%[59 µM]	79µM*
C=CCN1C(=O)/C(=C/c2cccs2)C(=O)NC1=S	-7%	79µM*	12	7	8.9µM*	?
O=[N+]([O-])c1ccc(Cl)c([N+](=O)[O-])c1	2%	?	-4	-6	-34%[59 µM]	-34%
